PubChem BioAssay (NCATS)
Values joined by “and” are separate entries in the source; they are usually repeats but may differ in a detail not shown here. Identical values can stand only once. Records with an inconclusive call do not appear. A call without a number means that no potency is given here. Active and inactive are the calls of the source. The call rests on the fitted dose curve; in most records, active means well fitted curve in the direction sought with a large enough effect; inconclusive means small, poorly fitted or top-dose-only effect, or another doubt; inactive means no such curve, though single readings can be large; an effect the other way counts as inactive or inconclusive.

What was measured:
[1] = Primary qHTS for inhibitors of nuclear receptor binding SET domain protein 2 (NSD2) in an isogenic RCH-ACV NSD2 p.E1099K mutant (9B) (AID 1645876); further: nearly all actives have a fitted effect of over 70% in size; further: potency means the concentration at half of the fitted maximal effect
[2] = Primary qHTS for inhibitors of nuclear receptor binding SET domain protein 2 (NSD2) in an RCH-ACV wild type WT cells (2C) (AID 1645877); further: nearly all actives have a fitted effect of over 70% in size; further: potency means the concentration at half of the fitted maximal effect
[3] = molecular target: Rap guanine nucleotide exchange factor 3 (Homo sapiens) (UniProt O95398); assay: Confirmatory qHTS for agonist of cAMP-regulated guanine nucleotide exchange factor 3 (EPAC1) (AID 1645881);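 further: EPAC1 catalysed release of BODIPY-GDP from Rap1B seen as fluorescence loss; nearly all actives have a fitted effect of over 75% in size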
[4] = molecular target: Rap guanine nucleotide exchange factor 4 (Homo sapiens) (UniProt Q8WZA2); assay: Confirmatory qHTS for agonist of cAMP-regulated guanine nucleotide exchange factor 4 (EPAC2) (AID 1645884);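 further: nucleotide exchange releases bodipy-GDP from Rap1 and this lowers its fluorescence; nearly all actives have a fitted effect of over 65% in size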
[5] = molecular target: Rap guanine nucleotide exchange factor 4 (Homo sapiens) (UniProt Q8WZA2); assay: Confirmatory qHTS for antagonist of cAMP-regulated guanine nucleotide exchange factor 4 (EPAC2) (AID 1645885); further: potency means the concentration at half of the fitted maximal effect; nearly all actives have a fitted effect of over 25% in size
[6] = molecular target: Rap guanine nucleotide exchange factor 3 (Homo sapiens) (UniProt O95398); assay: Confirmatory qHTS for antagonist of cAMP-regulated guanine nucleotide exchange factor 3 (EPAC1) (AID 1645880); further: potency means the concentration at half of the fitted maximal effect; nearly all actives have a fitted effect of over 55% in size
Procedure, shortened: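 Nucleotide exchange uses 100 nM EPAC1, 250 nM RAP1B-BODIPY-GDP and 50 uM GDP, with compounds in a concentration-titration series. After 5 min at room temperature, fluorescence (480 nm ex/540 nm em) is read every 5 min for 30 min. Data are normalized to control ATA and DMSO.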

Chain of Rap guanine nucleotide exchange factor 3 (Homo sapiens) (O95398 whole entry, looked up): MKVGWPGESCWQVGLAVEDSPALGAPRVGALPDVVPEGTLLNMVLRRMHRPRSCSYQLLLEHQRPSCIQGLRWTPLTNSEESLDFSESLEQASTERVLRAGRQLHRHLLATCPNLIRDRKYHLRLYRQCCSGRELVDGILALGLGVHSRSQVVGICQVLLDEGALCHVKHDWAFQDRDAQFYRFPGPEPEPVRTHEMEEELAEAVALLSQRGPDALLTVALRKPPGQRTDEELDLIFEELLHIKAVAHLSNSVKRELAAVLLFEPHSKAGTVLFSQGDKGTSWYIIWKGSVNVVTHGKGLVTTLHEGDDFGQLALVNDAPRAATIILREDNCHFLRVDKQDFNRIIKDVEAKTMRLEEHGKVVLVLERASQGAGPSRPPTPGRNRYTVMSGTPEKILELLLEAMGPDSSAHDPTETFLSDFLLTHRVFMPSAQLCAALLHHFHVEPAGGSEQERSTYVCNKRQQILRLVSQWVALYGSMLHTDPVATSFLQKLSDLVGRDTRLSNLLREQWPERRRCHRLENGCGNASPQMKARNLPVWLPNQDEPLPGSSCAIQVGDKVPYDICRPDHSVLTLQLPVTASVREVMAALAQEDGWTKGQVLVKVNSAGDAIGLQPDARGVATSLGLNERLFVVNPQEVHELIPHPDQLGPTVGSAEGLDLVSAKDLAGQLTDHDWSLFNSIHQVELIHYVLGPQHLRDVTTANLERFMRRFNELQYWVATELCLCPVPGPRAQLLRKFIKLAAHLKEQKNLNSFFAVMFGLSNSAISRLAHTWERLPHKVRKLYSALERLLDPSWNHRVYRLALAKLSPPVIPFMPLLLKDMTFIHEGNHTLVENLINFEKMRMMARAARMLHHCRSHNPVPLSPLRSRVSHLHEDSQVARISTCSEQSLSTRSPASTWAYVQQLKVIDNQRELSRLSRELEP
Chain of Rap guanine nucleotide exchange factor 4 (Homo sapiens) (Q8WZA2 whole entry, looked up): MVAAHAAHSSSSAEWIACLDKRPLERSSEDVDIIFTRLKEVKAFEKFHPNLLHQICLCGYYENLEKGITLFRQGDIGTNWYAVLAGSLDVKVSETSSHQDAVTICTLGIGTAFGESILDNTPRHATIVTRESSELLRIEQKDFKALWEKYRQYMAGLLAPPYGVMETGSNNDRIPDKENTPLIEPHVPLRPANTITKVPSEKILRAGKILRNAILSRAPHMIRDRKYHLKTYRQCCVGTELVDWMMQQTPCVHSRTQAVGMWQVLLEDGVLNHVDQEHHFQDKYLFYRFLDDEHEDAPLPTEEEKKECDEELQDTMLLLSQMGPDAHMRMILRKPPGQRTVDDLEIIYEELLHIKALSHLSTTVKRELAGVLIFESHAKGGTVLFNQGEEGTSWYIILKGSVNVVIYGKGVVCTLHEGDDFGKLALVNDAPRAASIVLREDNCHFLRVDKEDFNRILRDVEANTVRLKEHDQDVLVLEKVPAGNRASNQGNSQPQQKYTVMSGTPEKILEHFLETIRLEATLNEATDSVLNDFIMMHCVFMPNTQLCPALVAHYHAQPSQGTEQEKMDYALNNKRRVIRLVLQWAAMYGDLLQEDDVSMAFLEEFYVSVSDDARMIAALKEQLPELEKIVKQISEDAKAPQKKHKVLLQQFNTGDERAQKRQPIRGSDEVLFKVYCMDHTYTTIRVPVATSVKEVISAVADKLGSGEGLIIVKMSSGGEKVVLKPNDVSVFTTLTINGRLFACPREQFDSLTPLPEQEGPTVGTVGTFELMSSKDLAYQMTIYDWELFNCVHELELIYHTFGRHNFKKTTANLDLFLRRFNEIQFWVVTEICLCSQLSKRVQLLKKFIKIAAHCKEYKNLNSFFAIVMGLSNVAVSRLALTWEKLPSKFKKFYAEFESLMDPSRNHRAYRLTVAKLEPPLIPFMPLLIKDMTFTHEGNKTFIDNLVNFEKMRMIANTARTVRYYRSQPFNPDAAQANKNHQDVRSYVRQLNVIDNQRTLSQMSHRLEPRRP

With CCCCN1CCCC[C@H]1C(=O)Nc1c(C)cccc1C the Potency [1] was “inactive” and the Potency [2] was “inactive”.
For CCCCCCCCCCCCCCCCCCOCC(O)CO (configuration not stated), the Potency [1] was “inactive” and the Potency [2] was “inactive”.
With O=Cc1ccccc1C=O the Potency [1] was “inactive” and the Potency [2] was “inactive”.
For CCCCCCCCCCCCOS(=O)(=O)O, the Potency [1] was “inactive” and the Potency [2] was “inactive”.
For OC[C@H]1O[C@@H](O[C@@H]2[C@@H](CO)O[C@](O)(CO)[C@H]2O)[C@H](O)[C@@H](O)[C@H]1O, the Potency [1] was “inactive” and the Potency [2] was “inactive”.
For CCOC(=O)c1ccc(O)cc1, the Potency [1] was “inactive” and the Potency [2] was “inactive”.
In the case of C[C@H]1O[C@H](O[C@H]2[C@H](O)[C@@H](O)[C@@H](O[C@H]3[C@H](O)[C@@H](O)[C@H](O)O[C@@H]3CO)O[C@@H]2CO)[C@H](O)[C@@H](O)[C@@H]1N[C@H]1C=C(CO)[C@@H](O)[C@H](O)[C@H]1O, the Potency [1] is reported as “inactive” and the Potency [2] is reported as “inactive”.
For Cc1cc2c(cc1S(N)(=O)=O)S(=O)(=O)CCC2, the Potency [1] was “inactive” and the Potency [2] was “inactive”.
In the case of CC1(C)[C@@H]2CC[C@@]1(C)C(=O)C2, the Potency [1] is reported as “inactive” and the Potency [2] is reported as “inactive”.
With O=C(O)c1ccccc1O the Potency [1] was “inactive” and the Potency [2] was “inactive”.
With COc1ccc2cc1Oc1ccc(cc1)C[C@H]1c3c(cc4c(c3Oc3cc5c(cc3OC)CCN(C)[C@@H]5C2)OCO4)CCN1C the Potency [1] was 8.41 µM (active) and 9.16 µM (active) and the Potency [2] was 9.44 µM (active) and 9.16 µM (active).
In the case of C[C@@H]1C[C@H]2[C@@H]3C[C@H](F)C4=CC(=O)C=C[C@]4(C)[C@@]3(F)[C@@H](O)C[C@]2(C)[C@@]1(O)C(=O)CO, the Potency [2] is reported as 2.7 nM (active) and 5.2 nM (active).
In the case of CCCCOc1cc(C(=O)OCCN(CC)CC)ccc1N, the Potency [1] is reported as “inactive” and the Potency [2] is reported as “inactive”.
For O=C(O)COc1nn(Cc2ccccc2)c2ccccc12, the Potency [1] was “inactive” and the Potency [2] was “inactive”.
With CC[N+](CC)(CC)CCOc1ccc(/C=C/c2ccccc2)cc1 the Potency [1] was 2.11 µM (active) and the Potency [2] was 1.88 µM (active).
For Cc1ncc([N+](=O)[O-])n1CC(O)CCl (configuration not stated), the Potency [1] was “inactive” and the Potency [2] was “inactive”.
For Oc1cccc(O)c1, the Potency [1] was “inactive” and the Potency [2] was “inactive”.
For CN(C)CCCO[C@@H]1[C@H]2OC(C)(C)O[C@H]2O[C@@H]1C(O)CO (some centres not stated), the Potency [1] was “inactive” and the Potency [2] was “inactive”.
With O=c1[nH]cnc2c1ncn2[C@@H]1O[C@H](CO)[C@@H](O)[C@H]1O the Potency [1] was “inactive” and the Potency [2] was “inactive”.
In the case of CO/N=C(\C(=O)N[C@@H]1C(=O)N2C(C(=O)O)=C(CSc3nc(=O)c(O)nn3C)CS[C@H]12)c1csc(N)n1, the Potency [1] is reported as “inactive” and the Potency [2] is reported as “inactive”.
With CCOC(CN1CCN(CC(C)C(=O)c2ccccc2)CC1)c1ccccc1 (configuration not stated) the Potency [1] was “inactive” and the Potency [2] was 14.5 µM (active).
In the case of NC(=O)NNc1ccccc1, the Potency [1] is reported as “inactive” and the Potency [2] is reported as “inactive”.
In the case of c1ccc(CN(CC2=NCCN2)c2ccccc2)cc1, the Potency [1] is reported as “inactive” and the Potency [2] is reported as “inactive”.
For CC(C)(C)NCC(O)COc1ccc(NC(=O)NC2CCCCC2)cc1 (configuration not stated), the Potency [1] was “inactive” and the Potency [2] was “inactive”.
For Cc1cccc(C)c1NC(=O)CN(CC(=O)O)CC(=O)O, the Potency [1] was “inactive” and the Potency [2] was “inactive”.
In the case of O=C1OC(OC(=O)c2cccnc2Nc2cccc(C(F)(F)F)c2)c2ccccc21 (configuration not stated), the Potency [1] is reported as “inactive” and the Potency [2] is reported as “inactive”.
For N[C@@H](CSCCCO)C(=O)O, the Potency [1] was “inactive” and the Potency [2] was “inactive”.
For CC(=O)Nc1ccc(/C=N/NC(N)=S)cc1, the Potency [1] was 21.1 µM (active) and the Potency [2] was 16.8 µM (active).
With Cc1c(Cl)cccc1Nc1ccccc1C(=O)O the Potency [3] was “inactive”, the Potency [4] was “inactive” and the Potency [5] was 44.1 µM (active).
In the case of Oc1ccc(C(O)CNCCCCCCNCC(O)c2ccc(O)c(O)c2)cc1O (configuration not stated), the Potency [1] is reported as “inactive” and the Potency [2] is reported as “inactive”.
For CCCCCCCCCCCCCCCC(=O)NCCO, the Potency [1] was “inactive” and the Potency [2] was “inactive”.
With CCCCC/C(C=O)=C\c1ccccc1 the Potency [1] was “inactive” and the Potency [2] was “inactive”.
With Cc1ccc2nc(N)[nH]c(=O)c2c1Sc1ccncc1 the Potency [1] was 2.3 µM (active) and the Potency [2] was 2.05 µM (active).
With CC(C)(O)c1ccccc1CC[C@@H](SCC1(CC(=O)O)CC1)c1cccc(/C=C/c2ccc3ccc(Cl)cc3n2)c1 the Potency [1] was “inactive”, the Potency [2] was “inactive” and the Potency [6] was 25 µM (active). The Potency [3] was “inactive” and the Potency [4] was “inactive”.
For C[C@H](N)[C@H](O)c1cccc(O)c1, the Potency [1] was “inactive” and the Potency [2] was “inactive”.
In the case of O=C(CCCN1CCN(c2ccccn2)CC1)c1ccc(F)cc1, the Potency [1] is reported as “inactive” and the Potency [2] is reported as “inactive”.
For CC1=C(C/C=C(\C)CCC[C@H](C)CCC[C@H](C)CCCC(C)C)C(=O)c2ccccc2C1=O, the Potency [1] was “inactive” and the Potency [2] was “inactive”.
